HDAC3 inh = human HDAC3 inhibition; hit rate 0.15% among 320,000; inhibition, % at 8.3 µM; recombinant HDAC3, fluorogenic peptide/trypsin coupled, fluorescence; AID 2718; O15379; in the data active = inhibition above about 26%, passing the limit was not always enough
ALR H2O2 inh = blocks human ALR sulfhydryl oxidase activity; purified ALR, DTT oxidation, H2O2 HRP-luminol luminescence; hit rate 3.8% among 290,000; AID 485317; inhibition, % (test concentration not listed);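 active = mean replicate inhibition above about 79%, with every replicate also reaching it, limit read from the data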
Target sequence (P55789 whole entry, looked up): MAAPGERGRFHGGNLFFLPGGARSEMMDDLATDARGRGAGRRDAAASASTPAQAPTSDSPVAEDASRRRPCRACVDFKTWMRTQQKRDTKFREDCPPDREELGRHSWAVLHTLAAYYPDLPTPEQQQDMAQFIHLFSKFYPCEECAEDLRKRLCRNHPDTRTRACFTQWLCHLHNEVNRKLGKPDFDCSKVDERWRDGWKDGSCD
GC-B act = GC-B (human) receptor activation; activation, % at 10 µM; HEK293-GC-B cells, CNP EC30, cGMP TR-FRET; 0% at EC30 CNP, 100% saturating CNP; hit rate 0.11% among 370,000; AID 1920062;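 active = activation at 10 µM reaching about 35% in either raw or pattern-adjusted values, limit read from the data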
NPR1 activator = GC-A (human) enzyme activation | hit rate 0.14% among 370,000 | activation, % at 10 µM | AID 1671463 | P16066 | HEK293 GC-A cells, cGMP TR-FRET, EC30 ANP; 0% at EC30 ANP, 100% saturating ANP; in the data active = activation above about 40%
* hit, by the source's call; u = inconclusive; x = no result given. Only a selection was taken, and hits are over-represented in it overall.

SMILES	HDAC3 inh	ALR H2O2 inh	GC-B act	NPR1 activator
Cc1ccc(Nc2nc(/N=C/N(C)C)n[nH]2)cc1C	-5	98*	-4	0
CCN(CC)S(=O)(=O)c1ccc(S(=O)(=O)N(CC(=O)Nc2ccccc2)CC2CCCO2)cc1 (centres undefined)	0	98*	8	-2
O=C(O)c1ccc(-n2c(/C=C/c3ccccc3)nc3ccccc3c2=O)cc1	3	99*	-2	-1
Cc1ccc(NC2CCCN(C(=O)c3cc4ncccn4n3)C2)cc1C (centres undefined)	3	83*	4	0
O=c1[nH]c(N/N=C\c2ccc(F)cc2)nc2ccccc12	-5	4	-12	-4
COc1ccc(C(=O)NC2CC2)cc1OC1CCN(Cc2ccc(NC(C)=O)cc2)CC1	x	x	3	4
CCC1CCCCN1CCCNC(=O)Cn1ncn2nc(-c3ccc(OC)cc3)cc2c1=O (centres undefined)	2	0	3	3
S=C(NCc1ccco1)N/N=C/c1ccc(Cl)cc1	2	x	-3	-1
Clc1ccccc1CSC1=NCCN1	-4	x	5	3
Cc1cccc(CN2[C@@H](C)[C@H](c3ccccc3)Oc3cc(Br)ccc3S2(=O)=O)c1	x	x	4	-3
CCCCSCc1ccc(C(=O)O)o1	-2	-7	-1	2
CN(C)c1ccc(/C=C/c2cccc[n+]2[O-])cc1	5	u	-5	-4
Cn1c(SCc2ccc(C#N)cc2Cl)nc2ccccc21	15	96*	1	-9
COc1cc(/C=C/C(=O)OCC(=O)Nc2c(C)n(C)n(-c3ccccc3)c2=O)ccc1O	-1	99*	2	-4
CCCNC(=O)C1(C)CCN(C(=O)c2ccc3sccc3c2)C1 (centres undefined)	x	x	-2	-2
COc1ccc(CNC(=O)C[C@H]2C[C@H](C(=O)N(C(C)C)C(C)C)[C@@]3(C)c4[nH]c5cc(-c6ccco6)ccc5c4CCN3C2=O)cc1OC	x	x	-2	-6
Cc1noc(C(=O)N2CCN(c3ccccc3)CC2)c1Cl	4	96*	3	-3
CCc1cc(=O)[nH]c(SCC(=O)Nc2ccc3c(c2)OCCO3)n1	x	x	-2	-5
CCOCCn1c(N2CCCC2)nc2c1c(=O)[nH]c(=O)n2C	3	9	3	-2
CCN(CC(=O)Nc1ccc([N+](=O)[O-])cc1OC)c1ccccc1	14	4	-1	-6
COc1ccccc1-c1cc(C(=O)Nc2c(C)n(C)n(-c3ccccc3)c2=O)no1	11	97*	1	4
CCCCCCC12C(=Cc3cc(C)ccc31)c1ccccc1C(CC(=O)NCc1ccccc1)N2C(=O)OC (centres undefined)	x	x	-5	-5
CC(Sc1cnc2ccccc2n1)C(=O)O (centres undefined)	3	48	11	18
CC(=O)Nc1ccc(SCC(=O)N2CCN(S(=O)(=O)c3ccccc3)CC2)cc1	12	98*	-1	0
C/C(=N/Nc1ccnc2cc(Cl)ccc12)c1ccc(O)cc1	11	93*	-11	-6
SMILES	HDAC3 inh	ALR H2O2 inh	GC-B act	NPR1 activator
Cc1ccc(-c2nc3ncccn3c2NC2CCCC2)o1	1	99*	-5	-2
Cc1ccccc1-c1nc(CS(=O)CC(=O)NCCc2ccc(Cl)cc2)c(C)o1 (centres undefined)	3	98*	-2	0
C=CCOc1ccc(/C=C\c2nc(O)c([N+](=O)[O-])c(=O)[nH]2)cc1OCC	4	97*	4	-2
CCN(CC)CCC(=O)c1ccc(F)cc1	-1	73	-1	74*
COc1ccc(N(C)S(=O)(=O)c2cccc(C(=O)Nc3nc(C)c(C(C)=O)s3)c2)cc1	4	99*	7	-3
Cc1ccc(Cc2c(-c3ccc(Br)cc3)nc3cc(C)ccn23)cc1	x	x	46*	34
O=C(N1CCOCC1)N1c2ccccc2Sc2ccccc21	-1	99*	-5	-15
COc1cccc(N2C(=O)CC(Nc3ccc(N4CCOCC4)cc3)C2=O)c1 (centres undefined)	1	99*	x	x
COc1ccc(C(=O)N2CCCC(Nc3ccc(F)cc3)C2)cc1F (centres undefined)	-5	65	-5	2
Cn1c(N/N=C/c2ccccc2)nc2sc3c(c2c1=O)CCC3	6	92*	-1	3
O=C(CCN1C(=O)/C(=C/c2cccs2)SC1=S)Nc1ccc(O)cc1	-2	-21	0	-5
CSCCC(=O)N1CCCC(N(C)CCc2ccccc2)C1 (centres undefined)	-5	x	4	-1
Cc1cc(C)nc(Nc2n[nH]c(-c3ccc(C(C)(C)C)cc3)n2)n1	6	-15	3	3
CCC/C(O)=C1\C(=O)CC(C)(C)CC1=Nc1ccccc1O	5	87*	-6	-6
COc1cccc(N2CCN(C(=O)NC3CCCCC3)CC2)c1	-1	77*	-7	18
CCOC(=O)C1=C(C(=O)OCC)C2N(Cc3ccc(C(F)(F)F)cc3)c3ccccc3[C@@]23C[C@@H](C(=O)OC)N(S(=O)(=O)c2ccc(OC)cc2)C3=N1 (some centres undefined)	x	x	10	2
Cc1cc(=O)oc2cc(OCCc3ccccc3)ccc12	-2	-32	-5	-1
COc1ccc(-c2n[nH]c(=S)n2C2CCCCC2)cc1	-2	89*	3	0
O=S1(=O)N[C@@H](c2ccccc2)COc2cc(Br)ccc21	x	x	0	2
O=C(NNC(=S)Nc1ccc(Br)cc1Cl)c1ccncc1	2	74	1	1
COc1cc(C)c(C(=O)Oc2cc(C)c(C(=O)O)c(O)c2)c(O)c1	2	58	-13	3
COc1ccc(N2CCN(CCCNC(=O)CCC(=O)N3CCOc4ccc(Cl)cc43)CC2)cc1	2	99*	-10	-11
Cn1c(SCC(=O)N2CCCC2=O)nc2ccccc21	-1	x	-7	7
CCN1CCN(C(=O)CS(=O)Cc2nc(-c3ccc(OC)cc3)oc2C)CC1 (centres undefined)	-7	99*	0	3
CCc1ccc(C(=O)/C=C/Nc2ccc(S(=O)(=O)Nc3onc(C)c3C)cc2)cc1	6	97*	-1	3
SMILES	HDAC3 inh	ALR H2O2 inh	GC-B act	NPR1 activator
Cc1cc(C)c2cc(CN(Cc3ccco3)C(=S)NCC3CCCO3)c(=O)[nH]c2c1 (centres undefined)	-4	96*	0	1
CCOC(=O)c1c(/N=C/c2cccc([N+](=O)[O-])c2O)sc(C)c1C	7	86*	3	-2
Cc1ccc(C)c(NC(=O)CSc2nc(C)cc(=O)[nH]2)c1	x	x	-7	-2
c1ccc(-c2nnc(CN3CCN(c4ccccc4)CC3)o2)cc1	x	98*	-2	-1
Cc1ccc2nc(SCC(=O)Nc3ccc4c(c3)OCCO4)[nH]c2c1	2	5	-3	3
Cc1ccc(CNS(=O)(=O)c2cc3c(cc2C)N(C)CCO3)cc1	x	89*	-5	-10
CCSc1nnc(-c2cc(Br)ccc2N=Cc2c(C)[nH]n(-c3ccccc3)c2=O)c(=O)[nH]1	3	11	-4	-6

High-throughput results from PubChem BioAssay.
